Source: PubChem BioAssay (Broad Institute)
miR122 inh – miR-122 inhibition in Huh7 cells | activation (reporter increase), % at 12.5 µM | 340,000 tested, 0.3% active | AID 602342 | Huh7 miR-122 Renilla luciferase sensor, 48 h; neutral wells = 0, positive control = 100;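 active = mean replicate activation score at least 90 and every replicate individually at or above 90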;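 note: higher luciferase means less miR-122 activity so hits act as miR-122 inhibitors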
GSIS activator – GLuc luminescence reporter in INS-1E cells, primary screen for activators of glucose-dependent secretion of insulin; INS-1E GLuc reporter insulin secretion, 2-3 h; activation, % at 16.6 µM; 370,000 tested, 0.61% active;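 active = lowest replicate activation of at least 40%, so every replicate reaches that level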;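 note: 0% = median of neutral control wells and 100% = median of IBMX positive control wells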
MITF TRPM1 HTS – MITF TRPM1 promoter activation in melanoma cells; SK-MEL-5 TRPM1-promoter luciferase, 24 h; % of positive control, neutral wells = 0; activation, % at 12.5 µM; 300,000 tested, 0.75% active;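 active = mean activation of at least 80% with every replicate also reaching 80%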;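 note: 0% = neutral control wells and 100% = parthenolide positive control wells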
Dyrk1A ADPGlo – blocks rat Dyrk1A kinase activity | 310,000 tested, 0.43% active | Q63470 | ADP-Glo luminescence, NFATc1 peptide | inhibition, % at 12.5 µM;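 note: plate controls were vehicle with enzyme for no effect and no enzyme for full effect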
Wnt bcat act – Wnt/beta-catenin pathway activation; Wnt/beta-catenin reporter cell assay, activator, plate reader; activation, % at 9.35 µM; 300,000 tested, 1.2% active; AID 743398; in the data active = activation above about 30%, passing the limit was not always enough;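 note: 0% = neutral control wells and 100% = positive control wells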
NSD2 HMT inh – inhibitors of human histone methyltransferase NSD2 | 310,000 tested, 0.54% active | NSD2 peptide methylation, AlphaScreen, 120 min | inhibition, % at 12.5 µM | O96028
ADP-Glo artifact – ADP-Glo luciferase interference, Dyrk1A counter-screen. shares compounds with Dyrk1A ADPGlo. ADP-Glo luciferase artifact assay, no Dyrk1A, luminescence. AC50, µM (highest dose often 12 µM), inactives show at the top dose activity change, negative = inhibition. 1,300 tested, under 10 active. AID 588348;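 active = fitted half-maximal dose AC50 no more than ten times the top valid tested dose, with luminescence dropping as dose rises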
Starred values were filed as active, the others as inactive; / = not tested or not shown; [ ] = dose if it differs, or a comment. A selection: hits, their analogues and other compounds. The true share with any hit is near 2.4%. Cut-off read from the data, not from the text of the source, unless noted: active = inhibition above about 50%; inactive = the rest.

SMILES	miR122 inh	GSIS activator	MITF TRPM1 HTS	Dyrk1A ADPGlo	Wnt bcat act	NSD2 HMT inh	ADP-Glo artifact
C[C@@H]1CN([C@@H](C)CO)S(=O)(=O)c2ccc(C#CC3CCCC3)cc2O[C@H]1CN(C)C(=O)C1CC1	20[16.7 µM]	-10	/	/	/	/	/
S=c1[nH]c2ccccc2n2c(=S)[nH]nc12	-11	-28	7	56*	2	-3	7%
CO[C@@H]1CC[C@H]2CCN(C)C(=O)CCCN(C)C(=O)c3cccc(C#N)c3OC[C@H]1O2	/	25	/	/	/	/	/
Cc1ccc(NC(=O)Cn2c(O)c(N=NC(=O)c3cc4ccccc4cc3O)c3ccccc32)cc1	4	0	-40	15	1	16	/
N#Cc1ccc(-c2ccc([C@H]3[C@@H](CO)N4C(=O)CN(C(=O)C5CCC5)C[C@@H]34)cc2)cc1	/	-2	/	/	/	/	/
N#Cc1ccc(CSC2=NCCN2)cc1	/	14	-6	7	0	-2	/
O=C(CCNC(=O)c1ccc(Br)cc1)NC1CCCCCC1	0	5	-3	2	-1	/	/
COc1ccc(S(=O)(=O)N(C)C[C@@H]2Oc3c(NC(=O)c4cc(C)nn4C)cccc3C(=O)N([C@@H](C)CO)C[C@@H]2C)cc1	-4[16.7 µM]	-2	/	/	/	/	/
CC1(C)Nc2ccc(O)cc2-c2c1ssc2=S	-3	21	-11	52*	/	26	9%
O=c1cc(-c2ccccc2)c2c(O)cc(O)cc2o1	-3	-4	4	61*	0	-1	6%
CN(C)CCC(=O)c1ccc2c(c1)OCO2	-4	/	/	-5	/	/	/
CCOC(=O)C1=C(C)OC(N)=C(C#N)C1c1ccccc1 (centres undefined)	3	10	-2	-5	-1	-9	/
O=C(C[C@@H]1CC[C@H]2[C@@H](COC[C@H](O)CN2C(=O)c2ccncc2)O1)NCc1ccc(-c2ccccc2)cc1	-3[16.7 µM]	-1	/	/	/	/	/
C[C@@H]1CCCCO[C@H](CN(C)C(=O)Nc2ccc(F)cc2)[C@@H](C)CN([C@@H](C)CO)C(=O)c2cc(NC(=O)c3ccccc3)ccc2O1	7[16.7 µM]	-14	/	/	/	/	/
O=[N+]([O-])c1ccccc1S(=O)(=O)Nc1cccc(-c2ccc(N3CCOCC3)nn2)c1	12	29	36	-4	2	2	/
COc1ccc2c(c1)OC[C@H]1[C@H]2N2C(=O)CN(CC3CCCO3)C(=O)[C@@]2(C)[C@H]1c1ccccc1 (some centres undefined)	3	-26	6	50*	-2	/	8%
CN1CCc2cc3c(c4c2[C@H]1[C@H](O)c1ccccc1-4)OCO3	/	/	-4	82*	7	/	6%
O=C1NC(=O)/C(=C/c2ccc(-c3cc(C(=O)O)ccc3Cl)o2)S1	/	-54	/	61*	-1	19	10%
O=C(Nc1ccc(F)cc1F)c1csc(-c2ccncc2)n1	/	-12	3	52*	21	-3	7%
FC(F)Sc1ccc(NC(=S)NCC2CCCCC2)cc1	/	-24	16	0	8	-12	/
Cc1nc(NC(=O)c2ccccc2)sc1-c1csc(NCc2ccco2)n1	-1	/	-11	67*	/	/	7%
COc1ccc2cc3cc(C(=O)NCCCN4CCOCC4)oc3nc2c1	-17	/	3	58*	/	-3	9%
Cc1ccc(S(=O)(=O)NCC[C@H]2CC[C@@H](NC(=O)Nc3ccccc3F)[C@H](CO)O2)cc1	/	-4	/	/	/	/	/
CC(C)NC(=O)N(C)C[C@@H]1Oc2ccc(NS(=O)(=O)c3cn(C)cn3)cc2CC(=O)N([C@H](C)CO)C[C@H]1C	9[16.7 µM]	8	/	/	/	/	/
COCC(=O)N[C@H]1C=C[C@H](CC(=O)NCc2ccccc2OC)O[C@@H]1CO	/	-14	/	/	/	/	/
SMILES	miR122 inh	GSIS activator	MITF TRPM1 HTS	Dyrk1A ADPGlo	Wnt bcat act	NSD2 HMT inh	ADP-Glo artifact
Oc1ccc(-c2nc(-c3ccc(O)c(O)c3)cs2)cc1	-30	/	/	72*	/	17	7%
CCC(=O)N1[C@@H]2c3ccc(-c4ccccc4)c(=O)n3C[C@H]1[C@H](CO)[C@H]2C(=O)N(C)C	-1[16.7 µM]	15	/	/	/	/	/
CC(/C=N/N1CCN(c2ccccn2)CC1)=C\c1ccccc1	-7	-4	65	-3	16	-4	/
COc1cc(CO)cc(Br)c1OCc1cccnc1	0	7	/	51*	/	-4	9%
O=C(c1ccncc1)N1C[C@@H]2N[C@H](C1)C2c1ccc(-c2cccnc2)cc1 (some centres undefined)	/	10	/	/	/	/	/
C(=NOCCc1ccccc1)c1ccccn1	/	0	46	2	7	-2	/
c1cncc(-c2nc3ccccc3[nH]2)c1	/	/	10	51*	/	-2	10%
O=C(C[C@@H]1CC[C@H](NS(=O)(=O)c2ccc(F)cc2)[C@H](CO)O1)NCCN1CCCCC1	/	15	/	/	/	/	/
CCN1CCN(c2nc(Nc3cccc(C)c3)nc(N)c2[N+](=O)[O-])CC1	/	6	18	60*	/	38	8%
COc1ccc(-c2nnn(Cc3ccccc3)n2)cc1OC	-1	35	27	19	1	-2	/
COc1cccc(CN2[C@H](CO)[C@@H](c3ccccc3)C23CN(Cc2ccccc2)C3)c1	/	0	/	/	/	/	/
CN(C)CCNc1ccc(CO)c2sc3ccc(O)cc3c(=O)c12	-12	/	/	77*	-9	/	7%
N=C1/C(=C\c2ccc(-c3cccc(C(=O)O)c3)o2)C(=O)N=C2SC=C(c3ccccc3)N12	-7	12	34	61*	7	/	8%
N#CC(C#N)=C1NC(N)=C(C#N)C(c2ccccc2)=C1C#N	/	-6	-30	66*	1	1	8%
O=C(O)c1ccc(/C=N/Nc2ccc(C(F)(F)F)cn2)cc1	/	-11	46	54*	19	-4	9%
c1cncc(-c2csc(-c3cccnc3)n2)c1	-18	56	25	86*	2	0	9%
c1cncc(-c2nc(NCCCn3ccnc3)c3ccccc3n2)c1	/	25	13	75*	3	3	9%
CCc1ccccc1NC(=O)C1CCCN(S(=O)(=O)c2ccc3c(c2)CC(C)N3C(C)=O)C1 (centres undefined)	-3	/	-7	56*	-4	/	8%
CCS(=O)(=O)c1ccc(N=Nc2ccc(O)c3ncccc23)c(OC)c1	-10	-2	-65	2	-1	24	/
Cc1cccc(C)c1OCCOC(=O)c1n[nH]c2ccccc12	1	-2	24	60*	0	1	9%
O=C1NC(=O)/C(=C\c2ccc(Br)o2)S1	/	-38	3	66*	-1	11	13%
COc1ccc(C(=O)Nc2cccc(OC(=O)c3ccc(C)c(C)c3)c2)cc1	-4	/	36	7	16	1	/
